Assay results as given in PubChem BioAssay (NCI).
Compounds without any hit were thinned out: in the full panel of roughly 79,000, 15% have a hit. Calls of active or inactive are those of the source. Cut-off read from the data, not from the text of the source: active = growth inhibition above about 70%; inactive = the rest.

Test: NCI Yeast Anticancer Drug Screen. Data for the rad14 strain (AID 159);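 note: 0% = growth of vehicle-treated control cultures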
Details: S. cerevisiae rad14 strain growth inhibition, hits give high values
Method: Growth inhibition of yeast strains with defined genetic alterations is measured as a screen for potential anti-cancer activity. Selected strains with alterations in DNA damage repair or cell cycle control were exposed to compounds and growth inhibition was measured relative to vehicle treated controls. The strain used in this assay is rad14

Row | Structure (SMILES) | growth inhibition (at 1.2 µM) | growth inhibition (at 3.7 µM) | growth inhibition (at 11.0 µM) | growth inhibition (at 33.0 µM) | growth inhibition (at 100.0 µM)
1 | Nc1ccccc1C(=O)OCCc1ccccc1 | -19% (inactive) | -10% (inactive) | -21% (inactive) | -12% (inactive) | 97% (active)
2 | COC(=O)C(F)C(Br)C(=O)OC (stereo not given) | 5% (inactive) | 67% (inactive) | 93% (active) | 97% (active) | 96% (active)
3 | CCOP(=O)(CC(C)P(=O)(OCC)OCC)OCC.C[CH2][Sn]([Cl])([Cl])[CH2]C (stereo not given) | -3% (inactive) | 1% (inactive) | 4% (inactive) | 19% (inactive) | 76% (active)
4 | O=[N+]([O-])c1ccc(N2CCC(CCCC3CCN(c4ccc([N+](=O)[O-])cc4[N+](=O)[O-])CC3)CC2)c([N+](=O)[O-])c1 | -32% (inactive) | -27% (inactive) | -13% (inactive) | -16% (inactive) | 19% (inactive)
5 | C[C@]12CCC3[C@@H](CC[C@@H]4c5nonc5CC[C@]34C)C1CCC2=O (stereo not given in full) | 40% (inactive) | 40% (inactive) | 55% (inactive) | 87% (active) | 90% (active)
6 | O=C1c2ccccc2C(=O)C(Cl)C1Cl (stereo not given) | 7% (inactive) | 18% (inactive) | 92% (active) | 99% (active) | 99% (active)
7 | OC1(c2ccccc2)CC2CCC(C1)N2CCCC(O)(c1ccccc1)c1ccccc1 (stereo not given) | 4% (inactive) | 5% (inactive) | 15% (inactive) | 53% (inactive) | 96% (active)
8 | C/C(=N\O)c1ccc2ccc3ccccc3c2c1 | 2% (inactive) | 12% (inactive) | 22% (inactive) | 41% (inactive) | 94% (active)
